PubChem BioAssay
Active and inactive are the calls of the source.

Columns and labels:
[1] = compounds binding Alexa647 anti-His antibody – biochemical, small-molecule microarray, 635 nm fluorescence, artefact control for SMM control protein annotation, primary screen (AID 1128); conditions: higher = more signal;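 further: score merges feature fluorescence with signal-to-noise for each printed compound spot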
[2] = tested on: Human papillomavirus type 1a E7 protein (residues 1-88); test: HPV1a E7 small-molecule binders, primary screen, biochemical, small-molecule microarray, residues 1-88, 635 nm (AID 1129); conditions: small-molecule microarray binding, fluorescence 635 nm; higher = more signal
[3] = molecular target: Focal adhesion kinase 1 (Homo sapiens) (UniProt Q05397); test: PTK2 protein binding on printed compound slides – biochemical, small-molecule microarray, 635/667 nm fluorescence, BSA, DTT, primary screen (AID 1130); conditions: 635 nm fluorescence, higher = more signal;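 further: composite of spot emission at 667 nm and signal to noise over triplicate slides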
[4] = tested on: Fibrinogen (Alexa647-labelled); test: Alexa647-fibrinogen binding to printed small molecules – biochemical, small-molecule microarray, 635/667 nm fluorescence, artefact control for SMM control-protein annotation, profiling panel (AID 1131); conditions: fibrinogen-A647 binding fluorescence, higher = more signal;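 further: z-score merges 667 nm fluorescence with per-spot signal-to-noise over triplicate slides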
[5] = molecular target: Follistatin (Homo sapiens) (UniProt P19883); test: FST protein binding to printed compounds – biochemical, small-molecule microarray, 635/667 nm fluorescence, primary screen (AID 1132); conditions: 635 nm fluorescence, higher = more signal
[6] = molecular target: Fibroblast growth factor 2 (Homo sapiens) (UniProt P09038); test: basic fibroblast growth factor binding to printed compounds – biochemical, small-molecule microarray, 635/667 nm fluorescence, primary screen (AID 1133); conditions: FGF2, fluorescence 635/667, higher = more signal
[7] = JC-1 mitochondrial potential readout, lung cancer cells – cell-based, A549, JC-1 fluorescence, basal, 24 h, 100 nL, profiling panel (AID 1138); conditions: higher = more signal;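 further: A549 lung adenocarcinoma cells under basal conditions with no added stimulus; test concentration not given here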
[8] = tested on: Lefty1; test: Lefty1 protein binding to printed compounds – biochemical, small-molecule microarray, 635/667 nm fluorescence, primary screen (AID 1139); conditions: fluorescence 635/667, higher = more signal
[9] = tested on: wheat germ agglutinin (Triticum aestivum), Alexa647-labelled; test: Alexa647-WGA lectin binding to printed small molecules – biochemical, small-molecule microarray, 635/667 nm fluorescence, artefact control for SMM control-protein annotation, profiling panel (AID 1140); conditions: WGA-A647 binding, 635 nm fluorescence, higher = more signal;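 further: score merges 667 nm feature emission with signal to noise over triplicate slides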
[10] = molecular target: Luciferin 4-monooxygenase (Photinus pyralis) (UniProt P08659); test: inhibition of purified Photinus pyralis luciferase – biochemical, luminescence, purified enzyme, 2006 set, primary screen (AID 1141); conditions: purified firefly luciferase, SteadyGlo luminescence, 30 min; higher = more signal, called active from +8 up or from −8 down;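 further: cell-free assay with purified firefly luciferase at 100 ng per well in PBS; test concentration not given here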
Luciferin 4-monooxygenase (Photinus pyralis), sequence (P08659 whole entry, looked up): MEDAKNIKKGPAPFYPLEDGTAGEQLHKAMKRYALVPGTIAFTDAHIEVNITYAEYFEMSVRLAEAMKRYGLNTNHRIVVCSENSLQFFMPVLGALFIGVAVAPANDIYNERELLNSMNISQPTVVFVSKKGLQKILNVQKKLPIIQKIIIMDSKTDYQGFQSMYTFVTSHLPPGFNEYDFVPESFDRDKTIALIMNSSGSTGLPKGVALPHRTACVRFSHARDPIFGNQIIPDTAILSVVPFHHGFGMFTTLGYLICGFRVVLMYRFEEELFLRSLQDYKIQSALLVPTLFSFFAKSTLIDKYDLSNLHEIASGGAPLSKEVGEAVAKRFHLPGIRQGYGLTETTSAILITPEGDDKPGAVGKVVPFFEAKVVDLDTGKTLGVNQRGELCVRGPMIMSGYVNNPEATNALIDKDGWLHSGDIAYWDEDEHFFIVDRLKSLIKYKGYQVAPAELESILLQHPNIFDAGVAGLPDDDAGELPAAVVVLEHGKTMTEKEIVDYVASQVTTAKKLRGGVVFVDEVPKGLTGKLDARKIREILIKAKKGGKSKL

Focal adhesion kinase 1 (Homo sapiens), sequence (Q05397 whole entry, looked up): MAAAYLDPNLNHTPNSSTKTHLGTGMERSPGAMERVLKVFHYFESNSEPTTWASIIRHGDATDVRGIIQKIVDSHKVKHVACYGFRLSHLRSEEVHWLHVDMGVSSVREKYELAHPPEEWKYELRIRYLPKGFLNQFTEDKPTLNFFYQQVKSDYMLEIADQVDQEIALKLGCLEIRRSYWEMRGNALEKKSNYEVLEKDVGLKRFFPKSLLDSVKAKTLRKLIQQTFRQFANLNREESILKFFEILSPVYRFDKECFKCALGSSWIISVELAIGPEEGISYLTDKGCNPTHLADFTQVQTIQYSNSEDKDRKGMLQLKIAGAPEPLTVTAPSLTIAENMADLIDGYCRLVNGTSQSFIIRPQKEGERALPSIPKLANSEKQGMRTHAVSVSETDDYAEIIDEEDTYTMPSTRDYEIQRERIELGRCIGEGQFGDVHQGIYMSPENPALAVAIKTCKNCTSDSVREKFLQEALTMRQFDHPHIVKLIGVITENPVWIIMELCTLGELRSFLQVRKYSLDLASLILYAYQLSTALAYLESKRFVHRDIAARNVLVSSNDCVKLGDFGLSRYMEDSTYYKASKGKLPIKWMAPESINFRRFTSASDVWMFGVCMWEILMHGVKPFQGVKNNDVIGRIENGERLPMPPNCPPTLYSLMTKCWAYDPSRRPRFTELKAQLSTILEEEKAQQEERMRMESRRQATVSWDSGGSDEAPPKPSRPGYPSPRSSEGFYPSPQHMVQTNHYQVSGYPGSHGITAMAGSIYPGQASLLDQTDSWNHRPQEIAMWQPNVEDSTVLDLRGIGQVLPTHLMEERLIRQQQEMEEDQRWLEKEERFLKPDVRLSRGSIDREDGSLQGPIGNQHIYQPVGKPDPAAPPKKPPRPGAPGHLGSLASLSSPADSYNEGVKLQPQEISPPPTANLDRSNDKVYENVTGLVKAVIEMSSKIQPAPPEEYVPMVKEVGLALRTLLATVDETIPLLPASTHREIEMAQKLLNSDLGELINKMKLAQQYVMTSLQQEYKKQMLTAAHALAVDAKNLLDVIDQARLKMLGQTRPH
Follistatin (Homo sapiens), sequence (P19883 whole entry, looked up): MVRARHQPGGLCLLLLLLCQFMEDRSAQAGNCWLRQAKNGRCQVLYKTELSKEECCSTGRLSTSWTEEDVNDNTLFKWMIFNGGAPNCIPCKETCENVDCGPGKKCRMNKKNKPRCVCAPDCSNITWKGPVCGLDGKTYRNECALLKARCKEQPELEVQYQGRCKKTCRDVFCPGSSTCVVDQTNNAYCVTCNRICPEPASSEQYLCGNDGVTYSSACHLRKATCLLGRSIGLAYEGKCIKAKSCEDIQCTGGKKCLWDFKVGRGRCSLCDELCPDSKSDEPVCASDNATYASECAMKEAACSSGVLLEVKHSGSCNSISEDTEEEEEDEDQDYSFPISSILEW
Fibroblast growth factor 2 (Homo sapiens), sequence (P09038 whole entry, looked up): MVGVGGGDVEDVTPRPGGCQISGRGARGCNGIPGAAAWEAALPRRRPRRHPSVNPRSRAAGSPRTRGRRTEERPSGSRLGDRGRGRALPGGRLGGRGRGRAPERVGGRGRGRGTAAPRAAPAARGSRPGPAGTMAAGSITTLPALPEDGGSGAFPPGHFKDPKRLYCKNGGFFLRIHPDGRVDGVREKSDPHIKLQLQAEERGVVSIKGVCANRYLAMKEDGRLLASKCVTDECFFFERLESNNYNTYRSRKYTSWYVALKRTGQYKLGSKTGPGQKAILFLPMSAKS

| SMILES | composite z-score [1] | composite z-score [2] | composite z-score [3] | composite z-score [4] | composite z-score [5] | composite z-score [6] | z-score [7] | composite z-score [8] | composite z-score [9] | z-score [10] |
| --- | --- | --- | --- | --- | --- | --- | --- | --- | --- | --- |
| COc1cc2c(cc1O)C(c1cccs1)N(Cc1sc3ccccc3c1Cl)CC2 (stereo not given) | 2.64 | 1.28 | 0.379 | 1.01 | 1.14 | 0.841 | -0.702 | 0.72 | 1.19 | -0.42 (inactive) |
| O=C(O)[C@@H]1C[C@@H]2C(=O)N3CCC[C@H]3C(=O)N2[C@@H]1c1cccc(OCCO)c1 | 3.41 | 1.31 | 2.47 | 0.977 | 1.41 | 1.4 | 0.729 | 1.7 | 1.69 | -0.485 (inactive) |
| NC(=O)[C@H]1[C@@H]2C(=O)O[C@@H](c3ccccc3)[C@@H](c3ccccc3)N2[C@@H](c2ccc(O)cc2)[C@]12C(=O)Nc1ccccc12 | 0.53 | -0.189 | -0.91 | -1.61 | -0.441 | -0.943 | -0.186 | -0.502 | -1.03 | -0.794 (inactive) |
| O=C1O[C@H](c2ccccc2)[C@H](c2ccccc2)N2[C@H]1[C@@H](C(=O)O)[C@]1(C(=O)Nc3ccc(C#CC4(O)CCCCCC4)cc31)[C@H]2c1ccc(O)cc1 | 0.401 | 0.391 | 0.016 | -0.132 | -0.0848 | -0.201 | -0.697 | 0.0963 | 0.211 | -0.828 (inactive) |
| Cc1cccc([C@H]2C[C@H]3C(I)=C[C@@H]2C(=O)[C@]32CO2)c1 | 0.0509 | -0.479 | -0.446 | -0.775 | 0.573 | 0.437 | 0.33 | -0.118 | -0.412 | -0.303 (inactive) |
| CN1C(=O)C2C=CC(C(O)c3ccc(I)cc3)N(Nc3ccccc3)C2C1=O (stereo not given) | 0.276 | 1.22 | -0.161 | 1.02 | 1.19 | 0.979 | 0.255 | 0.465 | 0.86 | -0.431 (inactive) |
| COc1ccc([Si](C)(C)[C@H]2[C@H](CC(=O)N3Cc4ccccc4C[C@H]3CO)O[C@@]3(C(=O)N(Cc4ccc(N5C(=O)c6cccc7cccc5c67)cc4)c4ccccc43)[C@@H]2C)cc1 | 0.33 | 1.15 | 1.28 | 0.405 | 1.07 | 1.37 | 1.34 | 1.01 | 0.237 | 0.0376 (inactive) |
| O=c1cccc(-c2ccc(F)cc2)o1 | 0.198 | 0.734 | 0.111 | -0.191 | 0.456 | 0.898 | -0.0822 | 0.571 | 0.62 | 1.73 (inactive) |
| COCCOC(=O)N1C(=O)[C@@]2(c3cc(C#CC4(O)CCCCCC4)ccc31)[C@H](C(=O)N1CCN(c3ncccn3)CC1)[C@H]1C(=O)O[C@H](c3ccccc3)[C@H](c3ccccc3)N1[C@@H]2c1ccccc1OCCO | 1.29 | 1.18 | 1.1 | 0.821 | 1.28 | 1.37 | -1.04 | 0.883 | 0.321 | -0.348 (inactive) |
| O=C1[C@@]23C=C(Br)[C@H](C[C@@H]2COC3)[C@@]12CO2 | 0.192 | 0.247 | 0.0493 | 0.161 | 0.397 | 0.423 | -0.0605 | 0.414 | 0.0439 | 0.44 (inactive) |
| C=CCN1C(=O)[C@@]2(O[C@@H](CCO)[C@H]([Si](C)(C)c3ccc(OC)cc3)[C@H]2C)c2cc(N3CCOC3=O)ccc21 | 2.38 | 1.15 | 0.246 | 0.768 | -0.354 | -0.25 | -0.658 | 0.0949 | 0.486 | -1.03 (inactive) |
| Cc1cccc([C@H]2C[C@H]3C(Br)=C[C@@H]2C(=O)[C@]32CO2)c1 | -0.255 | -1.61 | -0.181 | -0.145 | 0.243 | 0.291 | 0.518 | 0.154 | -0.278 | -0.425 (inactive) |
| COCCOC(=O)N1C(=O)[C@@]2(c3cc(C#CCCO)ccc31)[C@H](C(=O)N1CCCCCCC1)[C@H]1C(=O)O[C@H](c3ccccc3)[C@H](c3ccccc3)N1[C@@H]2c1ccccc1OCCO | 0.573 | 1.19 | 0.686 | 0.885 | 1.45 | 0.819 | -0.971 | 1.41 | 1.25 | -1.29 (inactive) |
